PubChem BioAssay (NCATS)
Inconclusive results are not listed. A call without a number means that no potency is given here. Active and inactive are the calls of the source. Calls come from the whole dose curve; as a rule, active = well fitted curve in the direction sought with a large enough effect; inconclusive = small, poorly fitted or top-dose-only effect, or another doubt; inactive = no such curve, though single readings can be large; an effect the other way counts as inactive or inconclusive.

Tests used:
[1] = biological target: Aldehyde dehydrogenase, mitochondrial (Homo sapiens) (UniProt P05091); assay: qHTS for Inhibitors of the Aldehyde Dehydrogenase Family (ALDH2) Primary screen (AID 2061308); note: nearly all actives have a fitted effect of over 55% in size
[2] = biological target: Retinaldehyde dehydrogenase 3 (Homo sapiens) (UniProt P47895); assay: qHTS for Inhibitors of the Aldehyde Dehydrogenase Family (ALDH1A3) Primary screen (AID 2061315)

| SMILES | Potency [1] | Potency [2] |
| --- | --- | --- |
| COc1ccc(C2=Nn3c(nnc3-c3ccccc3OC)SC2)cc1OC | inactive | inactive |
| Cc1cc(C)n2ncc(C(=O)Nc3ccc(C(C)(C)C)cc3)c2n1 | inactive | inactive |
| CNc1oc(-c2cccc3ncccc23)nc1C#N | inactive | inactive |
| O=C(Nc1ccc2ccccc2c1)Nc1nnc(-c2ccccc2F)s1 | inactive | inactive |
| COc1ccc(C2Nc3ccccc3C(=O)N2Cc2ccc(C(F)(F)F)o2)cc1COc1c(C)cccc1C (stereo not given) | inactive | inactive |
| COc1cc(F)c(S(=O)(=O)N2CCCN(S(=O)(=O)c3cccc(NC(C)=O)c3)CC2)c(F)c1 | inactive | inactive |
| CCc1ccc2oc(NC3=NC(c4[nH]ncc4Cl)C4=C(CCCC4=O)N3)nc2c1 (stereo not given) | inactive | inactive |
| Cc1cn([C@H]2C[C@H](N[S+](=O)([O-])Cc3cc(Cl)cc(Cl)c3)[C@@H](CO)O2)c(=O)[nH]c1=O | inactive | inactive |
| N=c1c2c(ncn1-c1ccccc1)Oc1ccc3ccccc3c1C2c1ccc2c(c1)OCO2 (stereo not given) | inactive | inactive |
| Cc1ccnc(NC(=S)NCCN(C)c2cccc(C(F)(F)F)c2)c1 | inactive | inactive |
| COc1cc(-c2nc(Nc3ccc(F)c(F)c3)c3ccccc3n2)c(F)cn1 | inactive | inactive |
| OC1C=C2C3CN(Cc4cc5c(cc43)OCO5)C2CC1O (stereo not given) | inactive | inactive |
| O=C(Nc1ccc(N2CCOCC2)c(C(F)(F)F)c1)Nc1nnc(-c2ccncc2)s1 | inactive | inactive |
| O=C(O)c1ccc(O)c2ncc(NC3CCNCC3)cc12 | inactive | inactive |
| O=[S+]([O-])(Nc1nccs1)c1ccc(NCc2cccc(Cl)c2)cc1 | inactive | inactive |
| O=C(NCCc1nc2ccccc2n1CCO)C1CCCCC1 | inactive | inactive |
| O=C([C@@H](Cc1ccc(O[S+](=O)([O-])c2cccnc2)cc1)N[S+](=O)([O-])c1cccc2cccnc12)N1CCN(c2ccccc2)CC1 | inactive | inactive |
| CCN(CC)CCn1c(-c2ccccc2)nc2c(N3CCOCC3)nc(C)nc21 | inactive | inactive |
| O=C(Nc1cccc(-c2nn3c(=O)cc(N4CCNCC4)nc3s2)c1)c1ccon1 | inactive | inactive |
| COc1cc(O)c(C(CC(=O)N2CCOCC2)c2ccc(OC)c(OC)c2)c(OC)c1 (stereo not given) | inactive | inactive |
